From PubChem BioAssay (NCI)
This is part of a sample that, as a whole, favours compounds with a hit. Of some 79,000 tested, about 15% had one in any assay. No stated cut-off is given here; in the data, active means growth inhibition above about 70%; inactive means the rest.

Assays:
[1] = NCI Yeast Anticancer Drug Screen. Data for the rad50 strain (AID 155);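 further: 0% = growth of vehicle-only cultures of the same strain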; settings: S. cerevisiae rad50 strain growth inhibition; at 50.0 µM; hits give high values
Summary of the method: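 Relative growth inhibition (compound vs vehicle) was measured in yeast with a defined repair-gene alteration.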

[2] = NCI Yeast Anticancer Drug Screen. Data for the mec2-1 strain (AID 157); settings: S. cerevisiae mec2-1 strain, at 50.0 µM, hits give high values
Summary of the method: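 Compounds were applied to mec2-1 yeast cells. Their growth was then compared with that of vehicle-treated cultures to give growth inhibition.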

[3] = NCI Yeast Anticancer Drug Screen. Data for the sgs1 mgt1 strain (AID 161);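 further: 0% = growth of cultures given vehicle only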; settings: S. cerevisiae sgs1 mgt1 strain, at 50.0 µM, hits give high values
Summary of the method: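 Growth of a repair-deficient yeast mutant was monitored after compound treatment and expressed as inhibition relative to vehicle-treated cultures.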

[4] = NCI Yeast Anticancer Drug Screen. Data for the cln2 rad14 strain (AID 165);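 further: 0% = growth equal to vehicle treated cultures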; settings: S. cerevisiae cln2 rad14 strain, at 50.0 µM, hits give high values
Summary of the method: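 Strain: cln2 rad14 yeast, altered in cell cycle control and DNA damage repair. Read-out: growth inhibition vs vehicle.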

[5] = NCI Yeast Anticancer Drug Screen. Data for the bub3 strain (AID 167); settings: S. cerevisiae bub3 mutant strain, at 50.0 µM, hits give high values
Summary of the method: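 Screening used yeast with an engineered genetic alteration affecting cell cycle control. Compound-exposed cultures were compared with vehicle cultures, and reduced growth was taken as inhibition.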

[6] = NCI Yeast Anticancer Drug Screen. Data for the mlh1 rad18 strain (AID 175); settings: S. cerevisiae mlh1 rad18 strain growth inhibition; at 50.0 µM; hits give high values
Summary of the method: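 A repair-deficient yeast strain is exposed to test compound, and growth is scored relative to vehicle-treated controls.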

Measured: growth inhibition

C=CCNC(=O)C[n+]1cccc(C(=O)NC)c1
inactive: [1] 22.6% | [2] 8.35% | [3] -9.15% | [4] -5.35% | [5] -0.45% | [6] -17.8%

COc1cc(C(=O)C/C(CCC(=O)Nc2ccc(Cl)cc2Cl)=N/NC(=O)C(N)=O)ccc1O
inactive: [1] -12.8% | [2] -2.45% | [3] -34.8% | [4] 22.4% | [5] -1.45% | [6] -20.4%

CC(C)NC(=O)NCCc1c[nH]c2ccccc12
inactive: [1] -49.9% | [2] -11.8% | [3] 1.85% | [4] 6.95% | [5] 16.2% | [6] -13.2%

CN(C)C(=O)c1ccc([N+](=O)[O-])cc1
inactive: [1] 21.1% | [2] 6.4% | [3] 11.8% | [4] 12.1% | [5] -4.75% | [6] -23.4%

COc1cc(C)nc2ccc(C(=O)c3ccccc3)cc12
inactive: [1] 31% | [2] 6.1% | [3] 31.6% | [4] 17.5% | [5] 10.4% | [6] 48%

Cn1cc(C(C)(c2ccccc2)c2cn(C)c3ccccc23)c2ccccc21
inactive: [1] -13.8% | [2] -6% | [3] -4.25% | [4] -24.2% | [5] -5.6% | [6] -11%

CCc1ccccc1NC(=O)/C(CC(=O)c1c(C)n([O-])c2ccccc2[n+]1=O)=N\NS(=O)(=O)c1ccc(C)cc1
inactive: [1] -18.8% | [2] -8.25% | [3] -12.3% | [4] 12.7% | [5] 7.25% | [6] 2.5%

Cc1cnoc1/N=C1\C=C(Nc2oncc2C)C(=O)c2ccccc21
inactive: [1] -14.7% | [2] -6.55% | [3] -31.9% | [4] 2.9% | [5] -17.3% | [6] -8.85%

O=C(CCCl)NNC1=NCCCN1
inactive: [1] 2.5% | [2] -14.3% | [3] -15.4% | [4] 23.2% | [5] -4.35% | [6] -0.05%

CC(=O)OCC1OC(Nc2[nH]c(=O)[nH]c(=O)c2N=O)C(OC(C)=O)C(OC(C)=O)C1OC(C)=O (stereo not drawn)
inactive: [1] 5.75% | [2] 3.75% | [3] 0.95% | [4] -1.5% | [5] -1.7% | [6] -10.3%

NC(=O)O/N=C/c1ccc(Cl)cc1
inactive: [1] 2.8% | [2] -16.8% | [3] -13.1% | [4] 10.3% | [5] 17.1% | [6] 9.8%

CCOC(=O)C(/C=C/c1cc(C)c(C)c(C)c1)(NC=O)C(=O)OCC
inactive: [1] -3.25% | [2] 2.55% | [3] 9.6% | [4] 5.75% | [5] 12.1% | [6] -1.3%

CC(C)Cc1cnc(CC(C)C)c(=O)[nH]1
inactive: [1] -13.6% | [2] -44.6% | [3] -28.1% | [4] 10.8% | [5] -40.2% | [6] -25.9%

OC(CC(O)(C(F)(F)F)C(F)(F)F)c1cccs1 (stereo not drawn)
inactive: [1] -1.95% | [2] 13.6% | [3] 4.6% | [4] 51.5% | [5] -5.45% | [6] 12.9%

c1ccc(-n2nnnc2-c2nnnn2-c2ccccc2)cc1
inactive: [1] -7.35% | [2] -5.2% | [3] -1.5% | [4] -18.7% | [5] 20.7% | [6] -11%

CCOc1ccc2nc(NC(=O)C(=O)C3C(=O)C(CC4C(=O)c5ccccc5C4=O)C(=O)CC3(C)C)sc2c1 (stereo not drawn)
inactive: [1] 31.4% | [2] -1.1% | [3] 14.3% | [4] -29.8% | [5] -29.4% | [6] 8.9%

NC(N)=NCC1CCCCCCN1 (stereo not drawn)
inactive: [1] -9.2% | [2] -20.7% | [3] -21.1% | [4] 18.6% | [5] -12.6% | [6] 12.9%

C=CCOC(=O)/C=C\C(=O)OCC=C
inactive: [1] -4.6% | [2] 30.6% | [3] 6.8% | [4] -25.3% | [5] 9.1% | [6] 3.15%

O=C(CBr)c1c2c(cc3c1CCCC3)CCCC2
inactive: [1] 1.75% | [2] -1.35% | [3] -2.05% | [4] -4.9% | [5] 33% | [6] -16.6%

C=C(c1ccccc1)C1(O)CCCCC1N(C)C (stereo not drawn)
inactive: [1] -24.4% | [2] -13.8% | [3] 0.7% | [4] -12.3% | [5] 10.9% | [6] 12.4%

Cc1[nH]c2ccc(-c3ccccc3)cc2c1CC(=O)O
inactive: [1] 51.5% | [2] -22.8% | [3] 47.7% | [4] -5.85% | [5] 3.35% | [6] 53.9%

O=C(O)C1CCCCCC1
inactive: [1] 7.45% | [2] 0.65% | [3] 1.8% | [4] -2.55% | [5] 8.65% | [6] 2%

CC(=O)Nc1ccc(N=C2c3ccccc3-c3ccc([N+](=O)[O-])cc32)cc1
inactive: [1] -6.1% | [2] -10.8% | [3] 11.2% | [4] -11.7% | [5] -5.7% | [6] -13.6%

CN1Cc2ccccc2-c2ccccc2C1
inactive: [1] 4.35% | [2] 1.8% | [3] -5.95% | [4] -32.8% | [5] 4.7% | [6] -2%

COc1cc(NS(=O)(=O)c2ccccc2)ccc1C
inactive: [1] 27.6% | [2] -20.3% | [3] 14.7% | [4] 12.3% | [5] 22.4% | [6] 24.9%

CCOC(=O)C1Cc2ccccc2OC1=O (stereo not drawn)
inactive: [1] -9.4% | [2] -15.2% | [3] 20.4% | [4] 12.8% | [5] 9.55% | [6] 3.85%

O=C(NNC(=O)c1ccc2ccccc2c1)c1cccc(Br)c1
inactive: [1] -21.1% | [2] -20.6% | [3] -6.55% | [4] 10.1% | [5] -5.6% | [6] -7.95%

O=S(=O)(OCC(F)(F)F)c1ccccc1
inactive: [1] 16.4% | [2] 8.25% | [3] 14.7% | [4] -2.8% | [5] -8.8% | [6] -10.4%

CCNC(=O)CCC(NS(=O)(=O)c1ccc(NC(=O)c2ccc(Cl)cc2)cc1)C(=O)O (stereo not drawn)
inactive: [1] 0.8% | [2] -4.95% | [3] -26% | [4] -4.6% | [5] 0.1% | [6] -1.9%

Cc1nnc(N)s/c1=N/O
inactive: [1] 7.5% | [2] 4.6% | [3] 2.45% | [4] -5.55% | [5] 3.15% | [6] -11.6%

CC1OC1C(=O)C1(O)C(C)C(O)C23OC2(C(O)c2c(O)cccc2C3=O)C1O (stereo not drawn)
inactive: [1] 6.75% | [2] -21.8% | [3] 8.65% | [4] -1.1% | [5] -0.7% | [6] 10.3%

O=C(C(=O)c1cc(-c2ccccc2)nc2ccc3ccccc3c12)c1ccccc1
inactive: [1] -24.3% | [2] -5.65% | [3] -1.05% | [4] 13.9% | [5] 30.1% | [6] 14.3%

CCC1(CC)COC2(CCC(C)CC2)OC1
inactive: [1] -6.4% | [2] -2.95% | [3] -5.05% | [4] -16.1% | [5] -14.7% | [6] 7.5%

O=C(NNC(=O)c1ccccc1F)c1ccc2ccccc2c1
inactive: [1] -15.3% | [2] -13.3% | [3] -8.75% | [4] -2.5% | [5] -2.1% | [6] -6.55%

CCC(C(=O)c1ccccc1)[n+]1ccccc1 (stereo not drawn)
inactive: [1] -4.55% | [2] -16% | [3] -6.7% | [4] -15.6% | [5] 13.2% | [6] 3.05%

O=C(/C=C/c1ccc(Cl)cc1)c1ccc(Cl)s1
inactive: [1] -52% | [2] -48.8% | [3] -23.1% | [4] -16.2% | [5] -16.1% | [6] -24.9%

Cc1ccc(S(=O)(=O)Cc2c(C)cc(C)cc2C)cc1
inactive: [1] 12.3% | [2] 3.8% | [3] -2.25% | [4] -30.9% | [5] -10.6% | [6] 1.15%

CCCOc1ccccc1C(=O)N1CCOCC1
inactive: [1] 25% | [2] -0.25% | [3] 7.8% | [4] 16.1% | [5] 8.8% | [6] 15.8%
